Screening results from PubChem BioAssay.
H9c2 protect: cardioprotection against H2O2-induced cell death, primary screen, uHTS, H9c2 cells, ATPLite luminescence | H9c2 cardiomyocytes, H2O2 injury protection, 2 h | protection from H2O2 cell death, % at 20 µM | 360,000 tested, 0.63% active;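 active = compounds giving at least 50% protection of heart cells from peroxide-induced death in the single-dose screen, raw or plate-pattern-corrected value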;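 note: 0% = DMSO wells with peroxide and 100% = DMSO wells without peroxide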
GRIN3A LBD mod: binders of NR3A ligand-binding domain, primary screen, biophysical, differential scanning fluorimetry, uHTS. 340,000 tested, 2.5% active. Glutamate receptor ionotropic, NMDA 3A (GRIN3A) ligand-binding domain. Tm shift relative to glycine control, % at 25 µM. NR3A LBD differential scanning fluorimetry, Tm shift; 0% = protein alone, 100% = glycine-bound protein;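 active = melting temperature shift of at least 10% of the positive control shift, at one fixed dose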
AHR activator: AHR activators, primary screen, cell-based, luminescence, luciferase reporter, human | Aryl hydrocarbon receptor (Homo sapiens), P35869 | AHR-responsive luciferase reporter cells | activation, % at 5 µM | 320,000 tested, 2.5% active | AID 2796, 2010; in the data active = activation above about 47%;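 note: 0% = vehicle wells and 100% = reference agonist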
AI-2 QS modul: Vibrio harveyi AI-2 quorum sensing modulators, primary screen, JMH597 strain, luminescence/OD600 ratio | Vibrio harveyi JMH597 AI-2 luminescence/OD600 ratio, 9 h; active compounds read low; strain lacks LuxN and CqsS sensors; 0 = neutral-control median | activity change, % at 7.5 µM | 300,000 tested, 0.4% active | AID 2094, 2009; in the data active = activity change below about -75%, passing the limit was not always enough;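 note: luminescence divided by OD600 gain over 9 h not by final OD600 alone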
SUMO Mot1 rescue: yeast Mot1-301 growth rescue at high temperature, primary screen, SUMOylation pathway inhibitor project, S. cerevisiae, ATP luminescence, 38.5C; S. cerevisiae Mot1-301 growth rescue; percent above DMSO median, 100 means doubled; growth rescue, % at 18.8 µM; 320,000 tested, 1% active; AID 2716, 2010;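 active = every valid replicate shows activation above 250% relative to neutral control wells; inactive = the rest, any valid replicate at or below 250%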;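 note: OY570 slx delta 5 strain wells were the positive control but not used for scaling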
NTR1 ag: agonists of human NTR1, primary screen, imaging, U2OS cells, beta-arrestin-GFP, high content; NTR1-U2OS beta-arrestin-GFP spot imaging, agonist mode; AID 493036, 2011; Neurotensin receptor type 1 (Homo sapiens), P30989; activation, % at 20 µM; 330,000 tested, 0.17% active;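 active = activation at or above 40% of the spot to cytoplasm intensity ratio, with at least 20 cells analyzed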;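 note: 0% = DMSO without peptide and 100% = 100 nM NTR1 peptide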
Target sequence (P30989 whole entry, looked up): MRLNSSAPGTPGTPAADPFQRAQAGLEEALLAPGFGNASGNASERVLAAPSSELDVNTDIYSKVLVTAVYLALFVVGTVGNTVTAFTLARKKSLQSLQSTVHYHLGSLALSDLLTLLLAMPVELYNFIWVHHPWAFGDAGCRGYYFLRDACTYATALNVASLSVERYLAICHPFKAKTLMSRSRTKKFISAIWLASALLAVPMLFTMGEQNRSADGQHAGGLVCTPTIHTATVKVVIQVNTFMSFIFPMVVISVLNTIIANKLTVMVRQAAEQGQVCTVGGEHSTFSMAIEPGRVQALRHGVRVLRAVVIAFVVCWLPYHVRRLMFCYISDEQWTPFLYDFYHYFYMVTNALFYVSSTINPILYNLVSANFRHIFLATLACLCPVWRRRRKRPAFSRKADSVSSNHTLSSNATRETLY
* hit, by the source's call; ? = inconclusive; · = not tested or not shown. Compounds with a hit are over-represented: about 6.2% of the library has one in this group of screens.

SMILES | H9c2 protect | GRIN3A LBD mod | AHR activator | AI-2 QS modul | SUMO Mot1 rescue | NTR1 ag
COc1ccc(Cc2c(C(C)(C)C)nc3c(C)cc(Br)cn23)c(C)c1 | -0.6 | · | · | · | · | ·
COc1cc(/C=C2/SC(=S)N(CCC(=O)N3CCN(C)CC3)C2=O)cc(OC)c1OC | 4.7 | · | · | · | · | ·
COc1ccc(Nc2nc(-c3sc(C)nc3C)cs2)cc1 | -1.3 | -9.5 | 44.0 | 11.5 | 0.0 | 2.1
Cc1ccc(-c2cc(N)n3nc(-c4ccc(C)cc4)cc3n2)cc1 | -14.3 | 26.9* | -6.0 | 4.9 | 307.3 | 2.2
COc1ccc(O)c(/C=N/NC(=S)NCCc2ccccc2)c1 | -2.4 | 36.1* | 12.8 | 20.7 | 4.4 | 27.1
OC[C@@H]1[C@@H](c2ccc(F)cc2)C(c2cccc(Cl)c2)=NN1c1ccccc1 | -12.0 | 27.0* | · | · | · | 15.1
CSc1ccccc1OCc1cc(C(=O)N(C)CC2COCCO2)no1 (stereo not given) | 2.5 | 12.6* | 5.5 | 4.6 | -22.3 | 1.0
COc1ccc(C/C(N)=N/OC(=O)COc2ccccc2C)cc1 | -1.5 | 11.5* | -1.1 | 1.0 | 30.9 | 4.7
Cc1ccc(F)cc1NC(=O)COC(=O)C1CCN(c2ccc(C(F)(F)F)cn2)CC1 | -5.0 | -1.0 | 4.5 | · | 1.9 | 3.4
CCCOc1ccc(C(=O)N/N=C/c2c[nH]c3ccc(Br)cc23)cc1 | 5.3 | 37.4* | 3.3 | 18.8 | 9.0 | 8.1
CCCc1ccc(Oc2cn[nH]c2-c2ccc(O)cc2O)cc1 | -19.8 | 28.2* | 34.7 | ? | 195.5 | 28.2
Cn1nc(-c2ccccc2)cc1NC(=O)Nc1ccc(C(C)(C)C)cc1 | -9.8 | 16.8* | 3.0 | 30.3 | 89.4 | 6.7
S=c1nc[nH]c2c1sc1nc(-c3ccccc3)c3c(c12)CCCC3 | -6.6 | 12.2* | -3.9 | 1.4 | 4.5 | 17.0
O=S(=O)(N/N=C\C=C\c1ccccc1)c1ccc(Br)cc1 | -4.7 | -1.7 | -0.1 | -92.5* | 54.3 | -0.5
CC(C)c1ccc(NC(=O)c2cc(Br)ccc2Br)cc1 | -18.8 | -3.7 | 28.5 | 27.7 | · | 5.0
Cc1ccc(NC(=O)c2nc[nH]c2C(=O)NCCCCCNC(=O)OC(C)(C)C)cc1 | 55.2* | -9.4 | 7.7 | · | -3.2 | 10.2
COc1ccccc1CNC(=O)c1cc(-c2ccccc2)n(Cc2cc(C)no2)n1 | 0.5 | 4.0 | 2.6 | · | -8.7 | -0.3
Cc1cn(S(=O)(=O)c2ccc(Br)cc2)cn1 | 0.0 | -0.2 | 4.5 | 27.8 | -7.3 | 0.3
COc1ccccc1Oc1ccc(S(=O)(=O)N2CCCCC2)cc1NC(=O)CCNC(C)=O | -2.0 | -0.5 | 6.6 | 2.6 | -13.1 | 0.6
CCc1nnc(NS(=O)(=O)c2ccc(N/C=C\C(=O)c3ccc4ccccc4c3)cc2)s1 | -7.3 | 14.4* | 8.2 | 13.0 | -7.9 | 0.9
CCOC(=O)c1sc(NC(=O)c2ccc(S(=O)(=O)N3CCOCC3)cc2)cc1C | -1.1 | 20.4* | 5.4 | 5.0 | -20.8 | 5.2
Cc1ncc(CO)c2c1Oc1nc(-c3ccccc3)nc(SCC(=O)Nc3cccc(O)c3)c1C2 | 63.0* | 6.7 | 7.8 | 16.3 | 8.5 | 17.6
O=C(c1cnn2c(-c3ccccc3)cc(-c3ccccc3)nc12)N1CCN(Cc2ccccc2)CC1 | 15.4 | -0.1 | -0.4 | -10.6 | 0.9 | 9.5
O=C(CN(C(=O)Cn1nnc(-c2cccs2)n1)c1cnc2ccccc2c1)NCC1CCCO1 (stereo not given) | 83.4* | -18.3 | -0.2 | 13.9 | 65.2 | -0.3
CN(C)CC1CCCCC1OC(=O)c1ccc(S(=O)(=O)N(C)c2ccccc2)cc1 (stereo not given) | -2.9 | -4.9 | -2.0 | 8.3 | 5.2 | 0.3
SMILES | H9c2 protect | GRIN3A LBD mod | AHR activator | AI-2 QS modul | SUMO Mot1 rescue | NTR1 ag
CCN1CCN(C(=O)CCc2nnc3ccc(N4CCN(c5cccc(OC)c5)CC4)nn23)CC1 | 14.0 | 0.2 | 3.5 | 6.9 | -4.1 | -1.2
O=C(Nc1cccnc1)Nc1ccccc1Cl | -2.9 | 2.0 | 25.4 | -1.5 | -29.5 | -0.8
O=C(Nc1ccccc1)Nc1ccc(NC(=O)c2ccccc2O)cc1 | 4.3 | 42.0* | 1.3 | 11.7 | 203.8 | 1.8
Nc1nc2ccc(Cl)cc2[nH]1 | 5.2 | -2.5 | · | · | · | ·
O=C(CCN1C(=O)/C(=C/c2cccs2)SC1=S)Nc1cccc(O)c1 | -5.5 | 10.5* | 5.0 | 13.8 | 4.2 | 2.9
O=C(COC(=O)c1cc(=O)[nH]c(=O)[nH]1)Nc1cccc(Cl)c1 | -2.2 | -0.2 | -1.0 | · | 16.4 | -1.0
C/C(CC(=O)N1CCCC1)=N\NC(=O)c1cc2ccccc2cc1O | 4.0 | -2.1 | 5.7 | -2.1 | 152.6 | 2.9
Cc1cc2[nH]c3c(c[n+](C)c4ccccc34)c2cc1C | -15.9 | -0.8 | 5.6 | 7.3 | -11.1 | 8.9
CC(C)(C)C(=O)N1CCC2CC1c1cc(Cl)ccc12 (stereo not given) | -5.8 | -1.1 | · | · | · | ·
O=C(Nc1ccccc1N1CCN(C(=O)c2ccccc2)CC1)c1cc2ccccc2o1 | 20.8 | 1.4 | 16.6 | · | 264.0* | 13.5
CCOC(=O)N1CCC(N2C(=O)c3ccc(C(=O)Nc4cccc(OC)c4)cc3C2=O)CC1 | 0.0 | 10.6* | 1.1 | 14.5 | 27.8 | 9.3
O=C(NN1C(=O)/C(=C\c2cccnc2)SC1=S)C(c1ccccc1)c1ccccc1 | 60.3* | 3.4 | 5.1 | 28.3 | -14.5 | 3.7
O=C(NCc1ccccn1)c1cc(-c2ccc(-c3ccccc3)cc2)nc2ccccc12 | -20.8 | -3.9 | 66.0* | 29.5 | 27.0 | 6.2
O=S(=O)(Nc1nc2ccccc2nc1Nc1cccc(S(=O)(=O)N2CCCCC2)c1)c1ccccc1 | -15.4 | 13.0* | -0.7 | 29.0 | -10.4 | 20.6
CCCOC(=O)c1ccc(NC(=O)COC(=O)C2CCN(c3ccc(C(F)(F)F)cn3)CC2)cc1 | -5.2 | 21.2* | · | · | · | ·
CCCC(C)n1[nH]c(=O)cc1N (stereo not given) | 1.3 | -0.9 | 6.0 | 13.1 | -0.3 | 1.2
Cc1cc(Cl)ccc1OC(C)C(=O)Nc1ccc(C(=O)Nc2ccccc2C(=O)O)cc1 (stereo not given) | -3.2 | 14.6* | 2.6 | 44.5 | -12.7 | 2.9
CC[C@@]1(C(=O)OC)N[C@H](CN(C)S(=O)(=O)c2ccc(-c3ccccc3)cc2)[C@@H]2C(=O)N(Cc3ccccc3)C(=O)[C@@H]21 | 9.2 | 2.6 | 2.2 | · | · | -0.6
O=C(CSc1nnc(SCc2ccccc2)s1)N/N=C/c1c[nH]c2ccccc12 | -8.1 | -2.9 | · | 19.4 | · | ·
CCN(CC)S(=O)(=O)c1ccc(Cl)c(NC(=O)COc2ccc3c(C)cc(=O)oc3c2)c1 | -1.8 | 2.4 | -2.9 | 11.7 | 20.2 | 2.5
CCOC(=O)N1CCN(C(=O)COC(=O)C2CCN(S(=O)(=O)c3ccc(C)c(C)c3)CC2)CC1 | 0.8 | 1.7 | -1.3 | 24.8 | -1.5 | -0.5
O=C1CCCCC1(O)Cc1ccc2c(c1)OCO2 (stereo not given) | 9.4 | 0.5 | · | · | · | ·
